Experimental data from article PMC5540273 (PLoS ONE, 2017).

How the values were obtained:
Conditions in all cases: concentration: 1 μM, replicates: in singlicate; n = 1
PKAC-beta = tested on: T1, PKAC-beta
T1 construct: gene PRKACB

PKMYT1 = tested on: PKMYT1
PKN1 = tested on: PKN1
PKN2 = tested on: PKN2
PLK1 = tested on: PLK1
PLK2 = tested on: PLK2
PLK3 = tested on: PLK3
PLK4 = tested on: PLK4
PRKCD = tested on: PRKCD
PRKCE = tested on: PRKCE
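Further: KINOMEscan kinase panel screen.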

Compound | %Inh (PKAC-beta) [%] | %Inh (PKMYT1) [%] | %Inh (PKN1) [%] | %Inh (PKN2) [%] | %Inh (PLK1) [%] | %Inh (PLK2) [%] | %Inh (PLK3) [%] | %Inh (PLK4) [%] | %Inh (PRKCD) [%] | %Inh (PRKCE) [%]
CCn1c(-c2ccccc2)nc2cnccc21 [SB-733416] | 3 | 30 | 0 | 0 | 0 | 0 | 0 | 0 | 8 | 22
Cc1ccc(NC(=O)Nc2ccccc2)cc1-c1ccc(C(=O)Nc2ccncc2)cc1 [GSK1398471] | 0 | 28 | 0 | 2 | 2 | 0 | 0 | 1 | 0 | 0
Cc1c(Cn2c(C)c(C)n3c(=O)cc(N4CCOCC4)nc23)cccc1C(F)(F)F [GSK2328680] | 0 | 17 | 0 | 0 | 0 | 100 | 0 | 0 | 0 | 0
Cn1cnc2c(N)ncnc21 [SKF-97623] | 0 | 0 | 0 | 0 | 0 | 0 | 0 | 0 | 0 | 9
Cl.Cl.Cl.N#Cc1ccc(CCNc2nccc(-c3cccc(CN4CCNCC4)c3)n2)cc1 [GSK2137462] | 5 | 18 | 0 | 2 | 5 | 5 | 0 | 6 | 18 | 76
Cc1cnc(N)c(/C=C/c2cncc(C(=O)NCCc3ccc(Cl)cc3Cl)c2)c1.Cl [GSK190937] | – | 0 | 7 | 0 | 0 | 0 | 0 | 0 | 8 | 21
O=C1NC(=O)C(c2ccc(Cl)cc2)=C1Nc1ccc(O)cc1 [SB-340867] | 18 | 0 | 0 | 12 | 0 | 0 | 0 | 0 | 0 | 1
CC(C)c1ccc(O)cc1Nc1ccnc2ccc(C(F)(F)F)cc12 [GW482059] | 16 | 0 | 36 | 0 | 0 | 0 | 0 | 0 | 0 | 0
CNC(=O)c1ccc(C)c(-n2c(C)cc(OCc3ccc(F)cc3F)c(Br)c2=O)c1 | 74 | 0 | 0 | 19 | 0 | 0 | 0 | 0 | 7 | 35
Cc1ccccc1Cn1ccn2c(=O)cc(N3CCOCC3)nc12 [GSK2269905] | 1 | 0 | 0 | 0 | 0 | 0 | 0 | 0 | 0 | 7
CNc1cc(-c2ccc3c(N)n[nH]c3c2)nc(N)n1 [GSK2224810] | 0 | 4 | 10 | 0 | 0 | 0 | 0 | 5 | 0 | 15
COc1ccc(-c2coc3ccc(-c4nnc(C)o4)cc23)cc1 | 8 | 1 | 7 | 18 | 0 | 0 | 0 | 2 | 5 | 2
NS(=O)(=O)c1cccc(N/C=C2\C(=O)Nc3ccc(S(=O)(=O)Cc4c(Cl)cccc4Cl)cc32)c1 [GSK398099] | 0 | 5 | 38 | 0 | 1 | 0 | 0 | 18 | 0 | 11
Nc1cccc(-c2ccc3c(N)n[nH]c3c2)n1 [GSK2192730] | 0 | 0 | 37 | 0 | 0 | 0 | 0 | 8 | 0 | 0
COc1ccc(Nc2nccc(N3CCC(NC(=O)C(C)c4ccc(Cl)cc4)CC3)n2)cc1 (stereo not shown) [GSK1379812] | 8 | 9 | 0 | 6 | 20 | 0 | 0 | 13 | 0 | 1
Cc1nccc(-c2c(-c3ccc(F)cc3)ncn2CCCN2CCOCC2)n1.Cl [SB-282975] | 0 | 0 | 19 | 1 | 44 | 21 | 5 | 3 | 31 | 11
Fc1ccc(-c2nc[nH]c2-c2ccncc2)cc1 [SB-217360] | 0 | 9 | 0 | 0 | 9 | 21 | 36 | 4 | 8 | 0
Nc1ncnc2occ(-c3ccc4c(c3)CCN4C(=O)Cc3cc(F)ccc3F)c12 [GSK2645446] | 8 | 0 | 7 | 0 | 0 | 0 | 0 | 5 | 0 | 0

Compound | %Inh (PKAC-beta) [%] | %Inh (PKMYT1) [%] | %Inh (PKN1) [%] | %Inh (PKN2) [%] | %Inh (PLK1) [%] | %Inh (PLK2) [%] | %Inh (PLK3) [%] | %Inh (PLK4) [%] | %Inh (PRKCD) [%] | %Inh (PRKCE) [%]
Cn1cncc1-c1cc2c(Nc3ccc(OCc4ccccc4)cc3)ncnc2cn1 [GW281179] | 7 | 0 | 0 | 0 | 0 | 0 | 0 | 0 | 3 | 4
COC(=O)c1cccc(NC(=O)NC2CCN(c3ccnc(Nc4ccc(OC)cc4)n3)C2)c1 (stereo not shown) [GSK1379746] | 0 | 0 | 11 | 0 | 0 | 0 | 0 | 0 | 0 | 8
CNCc1ccc2nc(NC(=O)c3ccc(C(C)(C)C)cc3)cn2c1 | 5 | 11 | 8 | 7 | 2 | 7 | 22 | 8 | 0 | 12
COc1cccc(CNC(=O)NC2CCN(c3ccnc(Nc4ccc(F)cc4)n3)C2)c1 (stereo not shown) [GSK1379723] | 0 | 2 | 4 | 0 | 0 | 0 | 0 | 0 | 0 | 9
COC(=O)C(Cc1ccccc1)NC(=O)NC1CCN(c2ccnc(Nc3ccc(F)cc3)n2)C1 (stereo not shown) [GSK1379714] | 0 | 0 | 41 | 0 | 6 | 0 | 0 | 12 | 1 | 20
CC(=O)c1cccc(NC(=O)NC2CCN(c3ccnc(Nc4ccc(F)cc4)n3)C2)c1 (stereo not shown) [GSK1379710] | 0 | 3 | 31 | 0 | 7 | 0 | 9 | 0 | 0 | 15
CC(=O)c1c(C)c2cnc(Nc3ccn(C)n3)nc2n(C2CCCC2)c1=O | 0 | 0 | 0 | 0 | 0 | 8 | 0 | 15 | 0 | 0
CS(=O)(=O)Cc1ccc(Nc2nccc(-c3c(-c4cccc(NC(=O)C5CCCCC5)c4)nn4ncccc34)n2)cc1 [GSK350559] | 0 | 3 | 10 | 0 | 15 | 3 | 13 | 6 | 0 | 0
CS(=O)(=O)CCNCc1nc(-c2ccc3ncnc(Nc4ccc(OCc5ccccc5)c(Cl)c4)c3c2)cs1.Cl [GW582764] | 2 | 0 | 0 | 0 | 0 | 0 | 0 | 0 | 0 | 6
Cn1cncc1C(=O)NC1CCN(c2ccnc(Nc3ccc(F)cc3)n2)C1 (stereo not shown) [GSK1379717] | 0 | 0 | 52 | 0 | 12 | 0 | 11 | 0 | 0 | 0
O=C(Nc1n[nH]c2nc(-c3cccs3)c(Br)cc12)C1CC1 [SB-735297] | 2 | 0 | 0 | 0 | 9 | 19 | 7 | 8 | 7 | 19
Cc1ccc(NC(=O)Nc2ccc(Cl)cc2)cc1-c1ccc(C(=O)Nc2ccncc2)cc1 [GSK1398472] | 0 | 5 | 0 | 0 | 0 | 0 | 0 | 0 | 0 | 21
COc1ccc(CSc2nnc(-c3ccc4c(c3)CCO4)o2)cc1 | 0 | 19 | 0 | 0 | 0 | 0 | 0 | 0 | 14 | 0
CSc1ccc(-c2nc3n(c2-c2ccncc2)CCC3)cc1 [SKF-105561] | 18 | 5 | 0 | 12 | 1 | 29 | 6 | 2 | 9 | 23
CS(=O)(=O)CCNCc1nc(-c2ccc3ncnc(Nc4ccc5c(cnn5Cc5ccccc5)c4)c3c2)cs1.Cl.Cl [GW569716] | 3 | 6 | 0 | 15 | 0 | 0 | 0 | 13 | 0 | 11
CC[C@@H]1CO[C@H](C(=O)Nc2ccccc2)CN1c1cc(-c2ccc3c(N)n[nH]c3c2)nc(NC)n1 [GSK2376236] | 73 | 0 | 85 | 0 | 0 | 0 | 0 | 0 | 0 | 3
COC(=O)c1cccc(NC(=O)NC2CCN(c3ccnc(Nc4ccc(F)cc4)n3)C2)c1 (stereo not shown) [GSK1379725] | 0 | 0 | 0 | 0 | 0 | 0 | 0 | 0 | 0 | 4
